Test results: PubChem BioAssay (NCATS)
Records with an inconclusive call do not appear. Active and inactive are the calls of the source. The call rests on the fitted dose curve; in most records, active means well fitted curve in the direction sought with a large enough effect; inconclusive means small, poorly fitted or top-dose-only effect, or another doubt; inactive means no such curve, though single readings can be large; an effect the other way counts as inactive or inconclusive.

How the values were obtained:
HACAT = test: qHTS assay to identify novel small-molecules to repurpose for Merkel cell carcinoma treatment (AID 1296009); details: MCC and control cell lines, CellTiter-Glo viability, 72 h; at 44.8 µM (top of the series) unless noted; further: nearly all actives have a fitted effect of over 60% in size
How it was run: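 After compound transfer in DMSO, plates were kept 72 hr at 37 degree celsius. Luminescent ATP signal from CellTiter-Glo served as viability measure, normalized against DMSO and no-cell controls.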

C33A = test: Primary qHTS to identify gynecologic anti-cancer compounds using libraries of approved drugs and bioactive compounds (AID 1345084); details: Gynecologic cancer cell panel viability, ATPlite luminescence, 48 h; series mostly up to 57.5 µM; further: on the % scale 0 is the no-effect control and ±100 the full control effect; nearly all actives have a fitted effect of over 55% in size
How it was run: (§1)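 Cells, 1,000 per well, were allowed to settle for 16 h at 37 C before compound addition. Five concentrations were tested for 48 h, and viability was read by ATPlite luminescence after 15 min at room temperature.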

CAOV3 = test: as above; details: Gynecologic cancer cell panel viability, ATPlite luminescence, 48 h; series mostly up to 57.5 µM
How it was run: as §1

CASKI = test: as above; details: Gynecologic cancer cell panel viability, ATPlite luminescence, 48 h; series mostly up to 57.5 µM
How it was run: as §1

Es-2 = test: as above; details: Gynecologic cancer cell panel viability, ATPlite luminescence, 48 h; series mostly up to 57.5 µM
How it was run: as §1

HeLa = test: as above; details: Gynecologic cancer cell panel viability, ATPlite luminescence, 48 h; series mostly up to 57.5 µM
How it was run: as §1

Hek293T = test: as above; details: Gynecologic cancer cell panel viability, ATPlite luminescence, 48 h, control line for the selectivity index; series mostly up to 57.5 µM
How it was run: as §1

JEG-3 = test: as above; details: Gynecologic cancer cell panel viability, ATPlite luminescence, 48 h; series mostly up to 57.5 µM
How it was run: as §1

OV90 = test: as above; details: Gynecologic cancer cell panel viability, ATPlite luminescence, 48 h; series mostly up to 57.5 µM
How it was run: as §1

PA-1 = test: as above; details: Gynecologic cancer cell panel viability, ATPlite luminescence, 48 h; series mostly up to 57.5 µM
How it was run: as §1

Tov-21-G = test: as above; details: Gynecologic cancer cell panel viability, ATPlite luminescence, 48 h; series mostly up to 57.5 µM
How it was run: as §1

Tov112D = test: as above; details: Gynecologic cancer cell panel viability, ATPlite luminescence, 48 h; series mostly up to 57.5 µM
How it was run: as §1

SKOV3 = test: as above; details: Gynecologic cancer cell panel viability, ATPlite luminescence, 48 h; series mostly up to 57.5 µM
How it was run: as §1

CC(C)[C@](O)(c1ccc2cc(OC(F)F)c(OC(F)F)cc2c1)c1cn[nH]n1
inactive: outcome (HACAT) | Potency (C33A) | Potency (CAOV3) | outcome (CASKI) | Potency (Es-2) | Potency (HeLa) | Potency (Hek293T) | Potency (JEG-3) | Potency (OV90) | Potency (PA-1) | Potency (Tov-21-G) | Potency (Tov112D)

CCC12CCCN3CCc4c(n(c5ccccc45)C(O)C1)C32 (stereo not drawn)
inactive: outcome (HACAT) | Potency (C33A) | Potency (CAOV3) | outcome (CASKI) | Potency (Es-2) | Potency (HeLa) | Potency (Hek293T) | Potency (JEG-3) | Potency (OV90) | Potency (PA-1) | Potency (Tov-21-G) | Potency (Tov112D)

OCC1OC(Oc2cc(O)cc(/C=C/c3ccc(OC4OC(CO)C(O)C(O)C4O)cc3O)c2)C(O)C(O)C1O (stereo not drawn)
inactive: outcome (HACAT) inactive [at 17.4 µM] | Potency (C33A) | Potency (CAOV3) | outcome (CASKI) | Potency (Es-2) | Potency (HeLa) | Potency (Hek293T) | Potency (JEG-3) | Potency (OV90) | Potency (PA-1) | Potency (Tov-21-G) | Potency (Tov112D)

CCOc1ccc(-c2cc(NC(=O)c3c(F)cccc3F)c(C(=O)O)s2)cc1
inactive: outcome (HACAT) | Potency (C33A) | Potency (CAOV3) | outcome (CASKI) | Potency (Es-2) | Potency (HeLa) | Potency (Hek293T) | Potency (JEG-3) | Potency (OV90) | Potency (PA-1) | Potency (Tov-21-G) | Potency (Tov112D)

Cc1ccc(-c2c(-c3nn(C)c4ncnc(N5CCC(N6CCCCC6)C5)c34)cnn2C)cc1 (stereo not drawn)
inactive: outcome (HACAT) | Potency (C33A) | Potency (CAOV3) | outcome (CASKI) | Potency (Es-2) | Potency (HeLa) | Potency (Hek293T) | Potency (JEG-3) | Potency (OV90) | Potency (PA-1) | Potency (Tov-21-G) | Potency (Tov112D)

C[C@@H]1O[C@@H](O[C@H]2[C@H](O[C@H]3[C@H](O[C@H]4CC[C@@]5(C)C(CC[C@]6(C)C5CC=C5[C@@H]7CC(C)(C)CC(=O)[C@]7(C)CC[C@]56C)[C@@]4(C)CO)O[C@H](C(=O)O)[C@@H](O)[C@@H]3O)O[C@H](CO)[C@H](O)[C@@H]2O)[C@H](O)[C@H](O)[C@H]1O (stereo partly drawn)
inactive: outcome (HACAT) inactive [at 9.27 µM] | activity change, negative = cytotoxicity (C33A) 0.189% [at 11.6 µM] | activity change, negative = cytotoxicity (CAOV3) 7.98% [at 11.6 µM] | activity change, negative = cytotoxicity (CASKI) 5.16% [at 11.6 µM] | activity change, negative = cytotoxicity (Es-2) -0.773% [at 11.6 µM] | activity change, negative = cytotoxicity (HeLa) 5.13% [at 11.6 µM] | activity change, negative = cytotoxicity (Hek293T) -1.22% [at 11.6 µM] | activity change, negative = cytotoxicity (JEG-3) 4.8% [at 11.6 µM] | activity change, negative = cytotoxicity (OV90) -8.44% [at 11.6 µM] | activity change, negative = cytotoxicity (SKOV3) 0.762% [at 11.6 µM] | activity change, negative = cytotoxicity (Tov-21-G) 5.22% [at 11.6 µM] | activity change, negative = cytotoxicity (Tov112D) -2.67% [at 11.6 µM]

C[C@@H]1CCC2C(C)(C)[C@H](O)[C@H](O)C[C@]2(C)[C@@]12Cc1c(O)cc3c(c1O2)CN(CCCC(=O)O)C3=O (stereo partly drawn)
inactive: outcome (HACAT) inactive [at 17.4 µM] | Potency (C33A) | Potency (CAOV3) | outcome (CASKI) | Potency (Es-2) | Potency (HeLa) | Potency (Hek293T) | Potency (JEG-3) | Potency (OV90) | Potency (PA-1) | Potency (Tov-21-G) | Potency (Tov112D)

C[C@@H](CC[C@@H]1[C@@]2(C)CCCC(C)(C)C2CC[C@@]1(C)O)CC(=O)O (stereo partly drawn)
inactive: outcome (HACAT) | Potency (C33A) | Potency (CAOV3) | outcome (CASKI) | Potency (Es-2) | Potency (HeLa) | Potency (Hek293T) | Potency (JEG-3) | Potency (OV90) | Potency (PA-1) | Potency (Tov-21-G) | Potency (Tov112D)

NC(=O)NCCCC(NC(=O)Cc1ccccc1)C(=O)O (stereo not drawn)
inactive: outcome (HACAT) | Potency (C33A) | Potency (CAOV3) | outcome (CASKI) | Potency (Es-2) | Potency (HeLa) | Potency (Hek293T) | Potency (JEG-3) | Potency (OV90) | Potency (PA-1) | Potency (Tov-21-G) | Potency (Tov112D)

COc1ccc(C2COc3cc(O)ccc3C2)c(O)c1OC (stereo not drawn)
inactive: outcome (HACAT) | Potency (C33A) | Potency (CAOV3) | outcome (CASKI) | Potency (Es-2) | Potency (HeLa) | Potency (Hek293T) | Potency (JEG-3) | Potency (OV90) | Potency (PA-1) | Potency (Tov-21-G) | Potency (Tov112D)

C[C@]1(C2CCCC2)Cc2cc(OCC(=O)O)c(Cl)c(Cl)c2C1=O
inactive: outcome (HACAT) | Potency (C33A) | Potency (CAOV3) | outcome (CASKI) | Potency (Es-2) | Potency (HeLa) | Potency (Hek293T) | Potency (JEG-3) | Potency (OV90) | Potency (PA-1) | Potency (Tov-21-G) | Potency (Tov112D)

O=C(O)c1ccncc1Nc1nn(CCN2CCC(F)(F)CC2)c2ccc(F)cc12
inactive: outcome (HACAT) | Potency (C33A) | Potency (CAOV3) | outcome (CASKI) | Potency (Es-2) | Potency (HeLa) | Potency (Hek293T) | Potency (JEG-3) | Potency (OV90) | Potency (PA-1) | Potency (Tov-21-G) | Potency (Tov112D)

C=C(C)[C@H]1CC[C@]2(C(=O)O)CC[C@]3(C)C(CCC4[C@@]5(C)CCC(=O)C(C)(C)C5CC[C@]43C)C12 (stereo partly drawn)
inactive: outcome (HACAT) inactive [at 17.4 µM] | Potency (C33A) | Potency (CAOV3) | outcome (CASKI) | Potency (Es-2) | Potency (HeLa) | Potency (Hek293T) | Potency (JEG-3) | Potency (OV90) | Potency (PA-1) | Potency (Tov-21-G) | Potency (Tov112D)

CC(C)=CCC[C@](C)(O[C@@H]1O[C@H](CO[C@@H]2O[C@@H](CO)[C@H](O)[C@H]2O)[C@@H](O)[C@H](O)[C@H]1O)[C@H]1CC[C@]2(C)[C@@H]1[C@H](O)C[C@@H]1[C@@]3(C)CC[C@H](O[C@@H]4O[C@H](CO)[C@@H](O)[C@H](O)[C@H]4O[C@@H]4O[C@H](CO)[C@@H](O)[C@H](O)[C@H]4O)C(C)(C)[C@@H]3CC[C@]12C
inactive: outcome (HACAT) inactive [at 17.4 µM] | Potency (C33A) | Potency (CAOV3) | outcome (CASKI) | Potency (Es-2) | Potency (HeLa) | Potency (Hek293T) | Potency (JEG-3) | Potency (OV90) | Potency (SKOV3) | Potency (Tov-21-G) | Potency (Tov112D)
